This note sets out measurements from PubChem BioAssay AID504847 (National Center for Advancing Translational Sciences (NCATS), 2011).

Values joined by “and” are separate entries in the source; they are usually repeats but may differ in a detail not shown here. Equal entries are not always repeated. The campaign covered roughly 400,000 compounds. About 3,700 (0.93%) were called active. Inconclusive results (about 3%) are left out. The call rests on the fitted dose curve; in most records, active means well fitted inhibition curve with a large enough effect; inconclusive means small, poorly fitted or top-dose-only effect, or another doubt; inactive means no such curve, though single readings can be large or run the other way. The entries come from a sample that favours actives as a whole.
On the % scale 0 is the no-effect control and ±100 the full control effect; potency means the concentration at half of the fitted maximal effect.

In this experiment the target is Vitamin D3 receptor (Homo sapiens) (UniProt P11473). The experiment can be described thus: Inhibitors of the vitamin D receptor (VDR): qHTS. The settings on record: VDR-SRC2-3 peptide fluorescence polarization, 2 h; max response, negative = inhibition: hits give low values. Summed up: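 After 23 nl compound addition and a short centrifugation, plates sat for 2 hours at ambient temperature; polarization of fluorescence then indicated loss of VDR binding to peptide SRC2-3.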
Vitamin D3 receptor (Homo sapiens), sequence (P11473 whole entry, looked up): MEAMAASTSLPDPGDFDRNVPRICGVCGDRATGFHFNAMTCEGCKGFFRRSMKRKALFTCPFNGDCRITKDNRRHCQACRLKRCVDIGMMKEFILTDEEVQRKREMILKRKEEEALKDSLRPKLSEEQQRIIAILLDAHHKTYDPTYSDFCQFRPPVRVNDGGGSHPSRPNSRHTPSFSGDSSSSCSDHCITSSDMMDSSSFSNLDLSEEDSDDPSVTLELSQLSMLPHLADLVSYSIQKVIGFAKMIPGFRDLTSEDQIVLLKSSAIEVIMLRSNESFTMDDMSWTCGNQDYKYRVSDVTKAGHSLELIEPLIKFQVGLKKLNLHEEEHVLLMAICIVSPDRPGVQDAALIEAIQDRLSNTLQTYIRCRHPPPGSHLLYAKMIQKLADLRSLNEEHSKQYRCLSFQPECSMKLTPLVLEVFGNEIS
As to `COC(=O)c1cc(NC(=O)CCc2c(C)nc3c4c(C)cc(C)nc4nn3c2C)cc(C(=O)OC)c1`, the max response, negative = inhibition was -12% (inactive).
On the same count and under the same terms, for `Cc1cccc(NC(=O)CSc2nc(-c3ccco3)cc(C(F)(F)F)n2)c1C` the value was -20.2% (inactive).
On the same count and under the same terms, for `Cc1ccc(-n2c(SCC(=O)c3ccccc3)nc3c([nH]c4ccccc43)c2=O)cc1` the value was 23.5% (inactive); for `CCCCOc1ccc(C(=O)N2CC(=O)Nc3ccc(Br)cc3C2c2ccc(F)cc2)cc1` (stereo not given), -9.94% (inactive).
For the molecule `NC(=O)C1(C(N)=O)OC1c1ccc(Cl)cc1Cl` (stereo not given), the Potency is 14.1 µM (active).
`CC(C)Oc1ccc(CC(=O)NNC(=S)Nc2ccc(Br)cc2)cc1`: the Potency is 70.8 µM (active).
As for `CCC(C)NC(=O)Cn1c(=O)n(-c2ccc(Cl)cc2)c(=O)c2c3c(sc21)CCCC3` (stereo not given), the max response, negative = inhibition is 7.47% (inactive).
The same measure, in the same setting: for `CC[C@]1([C@H]2O[C@@H]([C@@H]3O[C@](O)(CO)[C@@H](C)C[C@H]3C)C[C@H]2C)CC[C@@H]([C@]2(C)CC[C@@]3(C[C@@H](O)[C@@H](C)[C@@H]([C@H](C)[C@H](OC)[C@H](C)C(=O)O)O3)O2)O1` the value was 3.44% (inactive); for `O=Cc1cn(-c2ccccc2)nc1-c1ccccn1`, 0.792% (inactive).
Still for that read-out and setting: under `O=C(CN1CCOCC1)Nc1cccc([N+](=O)[O-])c1` stands -1.57% (inactive).
As for `c1ccc(-c2cc3c(NCC4COc5ccccc5O4)ncnc3s2)cc1` (stereo not given), the max response, negative = inhibition was 3.5% (inactive).
`CN(C)c1nc(=Nc2cccc(Cl)c2)ss1`: the Potency was 25.1 µM (active).
In the case of `COCCNC(=S)Nc1cc(S(=O)(=O)N2CCOCC2)ccc1N1CCCCC1`, the Potency is 35.5 µM (active).
Turning to `Cc1cccc(N2CCN(C(=O)c3oc(=O)c4ccccc4c3-c3ccccc3)CC2)c1C`, the max response, negative = inhibition was -3.42% (inactive).
In the case of `Cc1ccc(C)c(NC(=S)NNC(=S)Nc2ccc(C(C)C)cc2)c1`, the Potency was 35.5 µM (active).
With `Cc1c2cnn(-c3ccccc3)c(=O)c2c(C)n1C(C)C(=O)Nc1ccc(Br)cc1F` (stereo not given), the max response, negative = inhibition is 11.8% (inactive).
As to `CCS(=O)(=O)c1ncc(N(Cc2ccc(F)cc2)Cc2ccco2)c(C(=O)Nc2cc(C)ccc2C)n1`, the max response, negative = inhibition was -5.22% (inactive).
Still for that read-out and setting: under `CCOC(=O)c1ccc(NC(=O)c2nc(SCc3ccc(F)cc3)ncc2Cl)cc1` stands -10.3% (inactive); under `CC1=C(c2ccc(C)c(C)c2)S(=O)(=O)NC1=NCc1ccccc1Cl`, 4.51% (inactive).
In the case of `O=[N+]([O-])c1c(NCCO)cc(Sc2nc3ccccc3s2)c2nonc12`, the Potency is 14.1 µM (active).
As to `Nc1ccc2c(c1)C(O)c1ccc(Cl)cc1-2` (stereo not given), the max response, negative = inhibition was 1.49% (inactive).
For `O=C(Nc1ccccc1Cl)N1CCC(CN2CCCCC2)CC1`, the max response, negative = inhibition was 4.52% (inactive).
Still for that read-out and setting: under `Cc1cc(C(=O)COC(=O)CCCN2C(=O)c3ccccc3C2=O)c(C)n1C` stands 11.4% (inactive); under `COc1ccc(N(C(=O)c2cccnc2)S(=O)(=O)c2ccc(OC)c(OC)c2)cc1`, 2.95% (inactive).
Turning to `Nc1ccc2[nH]c(=S)sc2c1`, the Potency is 28.2 µM (active).
Consider `Cc1ccc2nc(CNC(=O)c3ccccc3)[nH]c2c1`, for which the max response, negative = inhibition was 11.1% (inactive).
With `Cc1nc2ccccn2c(=O)c1NC(=O)c1c(F)cccc1F`, the max response, negative = inhibition was 13.4% (inactive).
The same measure, in the same setting: under `Cc1nc2cnc(N3CCNCC3)nc2n(CCc2ccccc2)c1=O` stands -10.9% (inactive).
Take `Cc1ccc(-c2nc(SCc3ccc(Br)cc3)n3[nH]c(=O)cc3n2)cc1`: the max response, negative = inhibition was 16.1% (inactive).
Same read-out and setting: for `O=C(CSc1nc(-c2cccc(F)c2)[nH]c1-c1ccccc1)Nc1ccc2c(c1)OCO2` the value was -7.99% (inactive).
In the case of `CCCC[C@H]1C(=O)N(c2ccccc2)N(c2ccc(O)cc2)C1=O`, the Potency was 10 µM (active).
In the case of `Cc1ccccc1NC(=O)Cn1c(=O)n(CCc2ccccc2)c(=O)c2ccccc21`, the max response, negative = inhibition is -10.9% (inactive).
On to `CCN1CCC(O)(/C=C/c2ccc(C)cc2)C(C(=O)/C=C/c2ccc(C)cc2)C1` (stereo not given), for which the Potency is 25.1 µM (active).
In the case of `CCc1nnc(SCC(=O)Nc2cc(OC)ccc2OC)nc1CC`, the max response, negative = inhibition was 8.11% (inactive).
As to `CC1(C)OC2CC(=O)OC[C@@]23C1CC(=O)[C@]1(C)C3CC[C@@]2(C)C(c3ccoc3)OC(=O)C3O[C@@]321` (stereo not given in full), the max response, negative = inhibition was 3.74% (inactive).
Turning to `Cc1ccc(-c2ccc(/C=N/NC(=O)CN3CCOCC3)o2)cc1[N+](=O)[O-]`, the Potency was 2.51 µM (active).
Take `O=c1ccc2c(-c3ccccc3S(=O)(=O)O)c3ccc(O)c(O)c3oc-2c1O`: the Potency is 35.5 µM (active).
Turning to `O=C(NNC(=O)c1ccccc1O)c1ccccc1O`, the max response, negative = inhibition is 10.5% (inactive).
Turning to `CCOc1ccccc1NC(=O)C1=C(C)Nc2ncnn2C1c1ccc(NC(C)=O)cc1` (stereo not given), the max response, negative = inhibition is 6.42% (inactive).
On to `CCOC(=O)c1cc2c(=O)n3ccccc3nc2n(CC2CCCO2)c1=NC(=O)c1ccccc1F` (stereo not given), for which the max response, negative = inhibition was -16% (inactive).
Still for that read-out and setting: for `Cc1cc(-c2ccc(C)c(S(=O)(=O)N3c4ccccc4CC3C)c2)on1` (stereo not given) the value was 9.78% (inactive).
For `Oc1c(Cl)cc(Cl)c(Cl)c1Cc1c(O)c(Cl)cc(Cl)c1Cl`, the Potency is 44.7 µM (active).
On to `Fc1ccc(Nc2nnns2)cc1`, for which the Potency was 79.4 µM (active).
Take `Cc1cccc(C)c1NC(=O)NC1=CCCN1C`: the max response, negative = inhibition is 8.2% (inactive).
Same read-out and setting: for `O=C(NCCCO)C(=O)Nc1c2c(nn1-c1ccccc1)CSC2` the value was 5.32% (inactive).
`COc1ccc(-c2nc(Cn3c(=O)cc(C)c4c(C)nn(-c5ccccc5)c43)c(C)o2)c(OC)c1`: the max response, negative = inhibition is 3.2% (inactive).
As for `Cc1nc(-c2ccccc2)sc1C(=O)/C=C/c1ccccc1`, the Potency is 79.4 µM (active).
Take `O=C(Nc1nc2ccc(F)cc2s1)c1nc(SCc2ccccc2F)ncc1Cl`: the max response, negative = inhibition is -2.57% (inactive).
Regarding `CCOC(=O)c1c(NC(=O)CSc2nnc(CNc3ccc(C)cc3C)o2)sc(C)c1C`, the max response, negative = inhibition was -11.8% (inactive).
The same measure, in the same setting: under `Cc1ccccc1NC(=O)Cn1cc(C(=O)C2CC2)c2ccccc21` stands 8.49% (inactive).
Take `CCCn1c2ccccc2c2cnn(CC(=O)NCCCOC(C)C)c(=O)c21`: the max response, negative = inhibition is 4.17% (inactive).
For the molecule `Cc1ccc(Cn2cc(CCC(=O)NCc3ccc(OC(C)C)cc3)c3ccccc32)cc1`, the max response, negative = inhibition is 7.91% (inactive).
Still for that read-out and setting: under `COc1ccc(CCNC(=O)c2cc3cccc4c3n2CC(C)S4)c(OC)c1OC` (stereo not given) stands 4.11% (inactive); under `O=C(CCCn1c(=O)c2cccn2c2cccnc21)NCc1ccc(F)cc1`, 8.91% (inactive).
For `Cc1ccccc1NC(=O)c1c(NC(=O)c2ccccc2F)sc2c1CCC(C)C2` (stereo not given), the max response, negative = inhibition was -12.5% (inactive).
For `COc1ccc(NC(=O)C(=O)NCc2ccco2)cc1`, the max response, negative = inhibition was -7.31% (inactive).
Same read-out and setting: for `Cn1c(=O)c2c(ncn2CC(=O)Nc2cccc(C(F)(F)F)c2)n(C)c1=O` the value was 2.35% (inactive); for `O=C(CSc1nc2ccccc2o1)N/N=C/c1ccccc1C(=O)O`, -26.3% (inactive).
As to `CCOC(OCC)OCC`, the max response, negative = inhibition was -7.21% (inactive).
For the molecule `Cc1ccccc1NC(=O)CCOc1ccccc1`, the max response, negative = inhibition was -6.86% (inactive) and -22.6% (inactive).
Still for that read-out and setting: under `CCOc1ccc(S(=O)(=O)Nc2ccc3oc4c(c3c2)CC(C)CC4)cc1` (stereo not given) stands -17.2% (inactive).
On to `NCCCNC(=S)NCCCN(Cc1ccc(Cl)cc1)c1ccc(Br)cn1`, for which the max response, negative = inhibition was -24.7% (inactive).
Same read-out and setting: for `CCC(CO)Oc1cc(NC(=O)c2ccc(Cl)cc2)c2ncn(C(C)C)c2c1` (stereo not given) the value was -27.1% (inactive); for `Cc1cccc(NC(=O)Cn2nc(-c3ccc(Cl)cc3)c3ccccc3c2=O)c1`, 4.43% (inactive).
Still for that read-out and setting: for `COCCNC(=O)CSc1nc(-c2ccccc2)[nH]c1-c1ccc(C)cc1` the value was -12.4% (inactive); for `O=C(COC(=O)Cc1ccc(F)cc1)Nc1cc(S(=O)(=O)N2CCOCC2)ccc1N1CCCC1`, 2.6% (inactive).
The same measure, in the same setting: under `CCc1nn(CC(=O)Nc2cccc(C)c2C)c(=O)c2cc3sccc3n12` stands -8.74% (inactive).
Regarding `Cc1nc([N+](=O)[O-])nn1C12CC3CC(CC(Br)(C3)C1)C2`, the Potency is 20 µM (active).
Consider `O=C(O)CCn1cc(/C=C/C(=O)c2ccc(Cl)cc2)c(-c2cccc(Br)c2)n1`, for which the Potency is 15.8 µM (active).
Turning to `CC(Nc1ccc(-c2nc(-c3ccco3)no2)cc1[N+](=O)[O-])c1ccccc1` (stereo not given), the max response, negative = inhibition is 0.644% (inactive).
On the same count and under the same terms, under `COc1ccc(C2CC(=O)Nc3c2c(=O)nc2c(C)cccn32)cc1OC` (stereo not given) stands 12.4% (inactive); under `COc1ccc(N=Nc2c(-c3ccc(OC)cc3)[nH]oc2=O)cc1`, -12% (inactive); under `CN1[C@H]2CC(OC(=O)[C@@H](CO)c3ccccc3)C[C@H]1[C@H]1O[C@H]12` (stereo not given in full), 7.07% (inactive).
As for `CCOc1cc(C(=O)OCC(=O)Nc2cccc(C)c2)ccc1OCC(=O)N1CCOCC1`, the max response, negative = inhibition is 8.55% (inactive).
The same measure, in the same setting: under `COc1ccc(CCN=C2SCC(=O)N2Cc2ccccc2)cc1OC` stands 3.18% (inactive); under `CCOc1ccc(C(=O)N2CCN(CCc3ccccn3)CC2)cc1`, -7.3% (inactive); under `CCc1ccc(OCCCn2c(CCCNC(=O)C3CCCCC3)nc3ccccc32)cc1`, -1.15% (inactive).
In the case of `Cc1ccc(C(=O)Nc2c(C(=O)NC(C)(C)C)oc3ccccc23)cc1`, the max response, negative = inhibition is 12.7% (inactive).
Consider `O=C(CCN1CCc2ccccc2C(O)(c2ccccc2)C1)c1ccc2c(c1)OCCO2` (stereo not given), for which the Potency is 35.5 µM (active).
As to `COc1ccc(-n2c(SC)nc(O)cc2=O)cc1`, the max response, negative = inhibition is -7.87% (inactive).
Still for that read-out and setting: under `CC1=Nc2cc(C(=O)N3CCC(C)CC3)ccc2Sc2ccc(Cl)cc21` stands -2.31% (inactive); under `O=c1[nH]c(/C=C/c2cccc(Br)c2)nc2ccccc12`, -10.9% (inactive); under `Cc1[nH]c(=O)c(C(=O)/C=C/c2ccccc2)c2c1CCCC2`, -23.7% (inactive).
In the case of `CC(C)c1ccc2oc(-c3cc(NC(=O)c4cccs4)ccc3Cl)nc2c1`, the max response, negative = inhibition was 15% (inactive).
Consider `Cc1ccc(C(=O)NC(=S)NCc2cccnc2)cc1`, for which the max response, negative = inhibition was -6.42% (inactive).
With `Cc1ccc(-c2cc(C(=O)NC3CCN(Cc4ccccc4)CC3)c3ccccc3n2)cc1`, the max response, negative = inhibition is -7.79% (inactive).
`Cc1ccc(CN2C(=O)SC(Nc3ccccc3)C2=O)cc1` (stereo not given): the max response, negative = inhibition was -7.63% (inactive).
Still for that read-out and setting: under `Cc1cccc(NC(=O)CSc2ncc(-c3ccccc3)[nH]2)c1C` stands -15.6% (inactive); under `Cc1ccc(C2c3[nH]c4ccccc4c3CCN2C(=O)c2cccc(C)c2)cc1` (stereo not given), 4% (inactive); under `O=C(/C=C/NNC(=O)c1cccc(Br)c1)c1ccccc1`, 0% (inactive).
